Hits are enriched below; roughly 4.9% of the tested compounds scored in any of these assays.
SKKanGAS inh: inhibitors of SKKanGAS S. pyogenes growth in kanamycin (SK-promoter or general growth effect); BacTiter-Glo, 6 h; inhibition, % at 7.5 µM; actives 1.3% (n = 300,000); AID 1662;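 active = mean replicate score, as percent of positive control median, at least 50; inconclusive = mean below 50 but one replicate at or above 50; inactive = mean and every replicate below 50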;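 also: strain carries kanamycin resistance gene driven by streptokinase promoter and grows in 40 µg/ml kanamycin; loss of luminescence reflects streptokinase promoter inhibition or plain growth inhibition; 0% = median of DMSO wells and 100% = positive control at its reference dose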
tim23-1 inh: tim23-1 yeast growth inhibition | S. cerevisiae tim23-1 growth, BacTiter-Glo luminescence, 24 h | actives 1.3% (n = 330,000) | AID 463212 | inhibition, % at 20 µM;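 active = growth inhibition of the mutant yeast at or above 50%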;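 also: temperature-sensitive mutant grown at 25 °C; plate controls were DMSO-treated mutant yeast for no effect and medium wells lacking yeast for full effect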
TIM10 inh: growth inhibitors of TIM10 yeast strain; S. cerevisiae TIM10 strain growth, BacTiter-Glo luminescence, 24 h; inhibition, % at 10 µM; actives 1.4% (n = 330,000);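 active = inhibition of 40% or more at the single tested concentration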;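 also: wild-type TIM10 isogenic control strain grown at permissive 25 °C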
tim10-1 inh: tim10-1 yeast growth inhibition; inhibition, % at 20 µM; S. cerevisiae tim10-1 ts strain growth, BacTiter-Glo, 24 h; actives 2.2% (n = 330,000);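 active = inhibition of at least 40%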;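 also: mutant grown at 25 °C; 0% = DMSO wells with yeast and 100% = wells holding no yeast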
NALP1 yeast inh: blocks the NALP1 inflammasome reconstituted in yeast | S. cerevisiae NALP1/ASC/caspase-1 growth, X-gal OD620, 72 h | inhibition, % at 10 µM | actives 0.61% (n = 280,000); in the data active = inhibition mostly above about 24%, no sharp cut-off; inactive = mostly below about 32%
NALP3 yeast inh: blocks the NALP3 inflammasome reconstituted in yeast | Yeast reconstituted NLRP3/ASC/caspase-1, beta-gal luminescence, 24 h | inhibition, % at 10 µM | actives 0.39% (n = 330,000) | AID 2825;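 active = inhibition of 50% or more; inactive = inhibition below 50%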;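 also: plate controls were induced DMSO wells for no effect and uninduced yeast grown without galactose for full effect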
tim23-1 confirm: tim23-1 yeast growth inhibition, confirmed; actives 83% (n = 4,400); inhibition, % at 20 µM; S. cerevisiae tim23-1 growth, BacTiter-Glo luminescence, 24 h; AID 463218; shares compounds with tim23-1 inh;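 active = inhibition above about 39% in either of two replicate wells at 20 µM, limit read from the data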;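 also: temperature-sensitive tim23-1 mutant grown at 25 °C; 0% = DMSO wells with yeast and 100% = medium wells without yeast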
The depositor's hits bear a star; ? = inconclusive; nt = no result given.

SMILES	SKKanGAS inh	tim23-1 inh	TIM10 inh	tim10-1 inh	NALP1 yeast inh	NALP3 yeast inh	tim23-1 confirm
N#C/C(=C\c1ccc(Sc2nc3ccccc3[nH]2)o1)c1ccccc1	5	51*	35	33	10	6	41*
C=CCc1c(C)nc(-c2ccccc2)nc1N/N=C(\C)c1ccccc1	3	33	29	25	24	-22	nt
Cc1cccc(C(=O)NNC(=O)c2c(O)c3ccccc3n(C)c2=O)c1	88*	67*	15	0	1	nt	21
Cc1ccc(NC(=O)Nc2c(C)n(C)n(-c3ccccc3)c2=O)cc1	-1	94*	7	-4	16	1	15
O=C(c1ccc([N+](=O)[O-])cc1)N(Cc1ccccc1)c1ccccn1	8	11	13	11	6	12	nt
Oc1ccc(/C=N/Nc2cc(N3CCCC3)nc(N3CCCC3)n2)cc1	-17	27	22	20	-8	30	nt
O=C(N/N=C/c1cccc(OCc2ccccc2)c1)c1cccs1	-7	55*	-7	-7	11	5	42*
CCC(C)NC(=O)c1cn(CC)c2cc(N3CCN(C(=O)c4ccco4)CC3)c(F)cc2c1=O (configuration not stated)	18	6	11	18	-26	9	nt
O=C(CN1C(=O)S/C(=C/c2ccncc2)C1=O)Nc1ccccc1	5	53*	34	31	9	18	51*
O=C1/C(=C\c2cccnc2)Sc2ccccc21	6	53*	17	17	nt	-1	59*
CC(C)CNC(=O)/C=C/C=C/c1ccc2c(c1)OCO2	nt	17	-6	-16	nt	14	nt
CC(=O)NC(c1ccccc1)c1cc(Cl)c2cccnc2c1O (configuration not stated)	79*	56*	4	15	1	36	67*
COC(=O)C[C@H]1c2cc(F)ccc2S(=O)(=O)N1c1ccc(N(C)C)cc1	-2	19	-1	8	nt	14	nt
Cc1nc(SCc2nc3ccc(C(F)(F)F)cc3[nH]2)c2oc3ccccc3c2n1	nt	57*	7	33	nt	22	49*
COc1cc(C(=O)O)nc(OC)n1	-4	-13	9	0	3	30	nt
CCOC(=O)Cc1csc(NC(=O)c2ccc(C)cc2)n1	13	-1	11	-23	1	37	nt
O=C(NOC(=O)c1ccccc1)c1ccccc1	-2	64*	11	28	4	2	34
Cc1cc(NC(=O)COc2ccccc2C)ccc1NC(=O)c1cccs1	5	54*	20	22	7	31	63*
CCOC(=O)Nc1cccc(NC(=O)c2ccccc2F)c1	-5	55*	14	-30	3	15	63*
C/C(=N\OCC(=O)N/N=C/c1ccccc1O)c1cccs1	17	56*	30	15	2	5	57*
CCCCC(=O)Nc1ccc(NC(=O)c2cccs2)cn1	2	51*	-11	-16	nt	20	43*
Oc1ccc(Cl)cc1CNCc1ccc(Cl)cc1	nt	60*	10	17	nt	21	38*
Nc1ncnc2c1ncn2[C@@H]1O[C@H](CO)C[C@H]1O	-9	60*	-6	26	nt	21	65*
Nc1nc(-c2ccc(-c3ccccc3)cc2)cs1	-1	54*	0	27	8	29	69*
CC1=NN(c2ccc(Cl)cc2)C(=O)C1C(c1ccccc1O)c1c(C)[nH]n(-c2ccc(Cl)cc2)c1=O (configuration not stated)	3	57*	31	39	12	13	49*
SMILES	SKKanGAS inh	tim23-1 inh	TIM10 inh	tim10-1 inh	NALP1 yeast inh	NALP3 yeast inh	tim23-1 confirm
O=c1[nH]c(-c2ccccc2)nc(-c2ccccc2)c1Cl	14	18	20	6	nt	15	nt
Cc1ccc(N/C=C/C(=O)c2cccs2)cc1	-1	56*	13	-12	-3	16	57*
CCOc1cc(S(=O)(=O)N2CCN(C(=O)c3ccco3)CC2)ccc1F	3	24	-5	13	6	26	nt
COc1ccc(N2C(=O)CC(c3ccc([N+](=O)[O-])cc3)C2=O)cc1 (configuration not stated)	-1	14	11	24	20	22	nt
CCC(C)C(=O)Nc1nc2ccc(OC)cc2s1 (configuration not stated)	5	52*	27	32	17	32	51*
Clc1cccc(CSc2nnc(-c3ccccn3)n2Cc2ccco2)c1	13	52*	40	33	5	-54	57*
O=C(CSc1ncccn1)NNC(=O)c1ccccc1	4	-7	-5	-19	12	-4	nt
COc1cccc(Nc2ncnc3onc(-c4ccccc4OC)c23)c1	-3	13	16	4	24	26	nt
CCC(Sc1nc2ccncc2[nH]1)C(=O)Nc1ccc(C)c(Cl)c1 (configuration not stated)	2	5	2	-6	7	11	nt
COc1ccc2c(=O)c3c(=O)n(Cc4ccco4)c(-c4ccc(C)cc4)nc3oc2c1	13	57*	19	17	6	18	46*
Cc1cc(C)n2nc(SCC(=O)N(CCC#N)c3ccccc3F)nc2n1	nt	0	-6	0	nt	23	nt
CCC(=O)Nc1cccc(C2=NN(c3ccccc3)C(c3ccc(OC)cc3)C2)c1 (configuration not stated)	12	51*	13	8	14	-5	30
O=C(CNS(=O)(=O)c1cccs1)NCCc1ccc(Cl)cc1	0	13	2	6	22	36	nt
COc1ccc(C2=NOC(C(=O)Nc3ccc4c(c3)OCCO4)C2)c(OC)c1 (configuration not stated)	2	16	-19	7	7	12	nt
Cc1cnc(C(=O)OC(C)C(=O)NCc2ccccc2)cn1 (configuration not stated)	-2	17	2	-2	nt	13	nt
COc1ccc(NCc2ccc([N+](=O)[O-])s2)cc1	2	58*	29	20	62*	16	69*
COc1ccc(N(CC(O)Cn2c(C)nc3ccccc32)S(=O)(=O)c2ccccc2)cc1 (configuration not stated)	8	-6	4	-4	14	1	nt
COc1ccc(C(=O)NC2CC3CCCC(C2)N3Cc2ccccc2)c(OC)c1 (configuration not stated)	0	0	-7	-5	5	12	nt
O=C(O)CSCC(=O)N1CCN(c2cc(C(F)(F)F)nc3ccccc23)CC1	-5	2	-14	16	5	11	nt
